{
  "source": "PubChem BioAssay AID2284117",
  "about": "(EPA ToxCast)",
  "note": "Active and inactive are the calls of the source. The calls were made as follows: active = hit-call score of the fitted dose curve at least 0.9, where 1 is the maximum; inactive = score below 0.9.",
  "data": [
    {"target": "human PDE4A1A Phosphodiesterase, PDE4A (gene 5141) (UniProt P27815)", "sequence (P27815 whole entry, looked up)": "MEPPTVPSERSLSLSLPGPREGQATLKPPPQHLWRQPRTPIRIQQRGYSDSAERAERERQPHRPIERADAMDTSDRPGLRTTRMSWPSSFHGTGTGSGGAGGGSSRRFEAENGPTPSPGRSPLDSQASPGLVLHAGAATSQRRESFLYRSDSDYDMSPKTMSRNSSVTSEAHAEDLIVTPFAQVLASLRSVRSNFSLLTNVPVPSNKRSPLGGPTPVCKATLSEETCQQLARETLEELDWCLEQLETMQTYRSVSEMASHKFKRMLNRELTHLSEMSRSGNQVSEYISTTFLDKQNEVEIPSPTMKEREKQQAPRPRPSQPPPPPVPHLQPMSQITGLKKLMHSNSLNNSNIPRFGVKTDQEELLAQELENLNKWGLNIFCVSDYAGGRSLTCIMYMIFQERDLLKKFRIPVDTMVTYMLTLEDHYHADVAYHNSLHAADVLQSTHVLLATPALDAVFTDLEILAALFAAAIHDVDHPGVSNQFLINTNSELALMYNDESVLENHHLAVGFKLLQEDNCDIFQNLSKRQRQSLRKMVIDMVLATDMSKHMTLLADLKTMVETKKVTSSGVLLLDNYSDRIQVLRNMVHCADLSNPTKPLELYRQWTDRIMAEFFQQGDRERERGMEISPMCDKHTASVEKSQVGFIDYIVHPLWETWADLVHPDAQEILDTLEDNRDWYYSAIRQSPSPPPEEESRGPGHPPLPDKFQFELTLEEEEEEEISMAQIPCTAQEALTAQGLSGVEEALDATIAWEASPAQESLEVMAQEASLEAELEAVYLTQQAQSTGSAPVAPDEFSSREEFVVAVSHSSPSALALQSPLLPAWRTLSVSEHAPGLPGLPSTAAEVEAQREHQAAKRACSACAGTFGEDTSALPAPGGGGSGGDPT", "assay": "ERF_FR_ENZ_hPDE4A: Eurofins (ERF) Enzymatic LeadHunter Assay for human PDE4A1A Phosphodiesterase", "description": "ERF_FR_ENZ_hPDE4A is a biochemical, single-readout assay that uses extracted gene-proteins in a cell-free assay. Measurements were taken 0.33 hour after chemical dosing in a 96-well plate. See PDE4A1A Human Phosphodiesterase Enzymatic Assay, Cerep.ERF_FR_ENZ_hPDE4A is an assay component calculated from the ERF_FR_ENZ_hPDE4A assay. It is designed to measure enzyme activity using a type of enzyme reporter as detected by scintillation counting with radiometry technology.Data from the assay component ERF_FR_ENZ_hPDE4A was analyzed at the assay endpoint, ERF_FR_ENZ_hPDE4A, in the positive analysis fitting direction relative to DMSO as the negative control and baseline of activity. Using a type of enzyme reporter, loss-of-signal activity can be used to understand changes in enzymatic activity as they relate to gene PDE4A. To generalize the intended target to other relatable targets, this assay endpoint is annotated to the phosphodiesterase intended target family, where the subfamily is cyclic nucleotide signaling.\nHuman cells are incubated for 10 minutes at room temprature with [3H]cAMP + cAMP (0.5uM) as sunstrate and Nitrendipine as control inhibitor. Test Sample Requirements: Minimum for 1) Screen: 60 ul of 10 mM stock -OR- 1 mg (pre-weighed) for 10 uM final testing. 2) Dose Response: 90 ul of 10 mM stock -OR- 1 mg (pre-weighed) for a top concentration at 10 uM.", "values": [
      {"molecule": "COc1cc(CCC(=O)CC(=O)CCc2ccc(O)c(OC)c2)ccc1O", "AC50": "2660 nM (active)"}
    ]}
  ]
}
